Sampled rows, rich in hits. Any-hit rate of the full collection: about 2.3%.
WRN inhibitor = inhibitors of human WRN helicase; Q14191; WRN helicase unwinding, fluorescent forked duplex, kinetic; Potency, µM (doses to about 114 µM), hits mostly inhibitors; actives 0.46% (n = 360,000); AID 651768; further: nearly all actives have a fitted effect of over 55% in size
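Primary qHTS, 1536-well format. 20 nM WRN + compound, 15 min RT; start with 100 nM forked fluorophore/quencher duplex, 2 mM ATP (final); kinetic read ex 525/em 598 nm.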
Pol eta inh-1 = DNA polymerase eta (human) inhibition | Potency, µM (top dose mostly 114 µM), hits mostly inhibitors | actives 1.2% (n = 390,000) | recombinant Pol eta, fluorescent DNA replication assay | Q9Y253 | AID 588591
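Fluorescent replication assay: 50 nM final substrate added after a 15 min room-temperature compound preincubation with 10 nM enzyme. Signal taken at 0 min and again at 10 min.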
POLI inh = DNA polymerase iota (human) inhibition; Q9UNA4; Pol iota fluorescent replication assay, 10 min; Potency, µM (doses to about 115 µM), most hits filed as inhibitors; actives 1% (n = 390,000); AID 588590
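Pol iota at 10 nM preincubated 15 min with compounds at room temperature; reaction started with fluorescent substrate, 50 nM final. Fluorescence read kinetically at 0 and 10 min; buffer-only wells as negative control.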
POLB inh = inhibitors of human DNA polymerase beta; AID 485314; Potency, µM (highest dose often 114 µM), usual class: inhibitors; Pol beta primer extension/strand displacement, fluorescence kinetic; P06746; actives 1.3% (n = 340,000)
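Values derive from four-parameter Hill fits of normalized kinetic data: reads at 0 and 10 min following addition of 50 nM substrate to 10 nM Pol beta preincubated 15 min with compound.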
Pol kappa inh-1 = blocks human DNA polymerase kappa activity | Q9UBT6 | purified Pol kappa, fluorescent DNA synthesis assay, 10 min | Potency, µM (top dose mostly 107 µM), most hits filed as inhibitors | actives 0.53% (n = 400,000)
Target sequence (Q9UBT6 whole entry, looked up): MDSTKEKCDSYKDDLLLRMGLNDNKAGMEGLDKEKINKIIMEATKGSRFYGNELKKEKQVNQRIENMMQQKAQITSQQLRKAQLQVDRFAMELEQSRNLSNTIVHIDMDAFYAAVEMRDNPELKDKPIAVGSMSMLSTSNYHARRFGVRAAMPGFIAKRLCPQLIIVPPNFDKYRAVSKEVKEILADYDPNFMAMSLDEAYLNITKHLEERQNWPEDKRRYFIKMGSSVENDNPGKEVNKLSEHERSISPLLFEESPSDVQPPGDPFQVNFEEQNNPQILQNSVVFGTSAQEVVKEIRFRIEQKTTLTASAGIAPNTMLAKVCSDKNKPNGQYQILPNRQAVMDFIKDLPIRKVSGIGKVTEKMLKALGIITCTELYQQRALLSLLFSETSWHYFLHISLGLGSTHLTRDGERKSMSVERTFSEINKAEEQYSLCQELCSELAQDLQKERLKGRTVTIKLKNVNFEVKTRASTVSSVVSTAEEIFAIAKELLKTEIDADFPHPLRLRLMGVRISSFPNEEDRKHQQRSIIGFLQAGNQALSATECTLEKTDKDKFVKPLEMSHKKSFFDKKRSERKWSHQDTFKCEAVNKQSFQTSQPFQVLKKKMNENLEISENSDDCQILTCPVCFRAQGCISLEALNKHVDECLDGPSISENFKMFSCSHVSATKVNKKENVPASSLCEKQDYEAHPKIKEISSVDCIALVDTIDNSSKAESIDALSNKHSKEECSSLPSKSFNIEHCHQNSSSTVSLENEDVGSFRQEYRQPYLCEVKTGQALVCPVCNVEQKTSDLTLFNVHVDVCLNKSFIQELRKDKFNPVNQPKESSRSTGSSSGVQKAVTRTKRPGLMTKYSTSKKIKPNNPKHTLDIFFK
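Pol kappa 10 nM + cpd, 15 min RT; start w/ substrate 50 nM final; fluorescence kinetic read, 0 and 10 min. Neg ctrl: buffer, no enzyme.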
GALK confirm = confirmation of human galactokinase (GALK) inhibitors; shares compounds with Pol eta inh-1; purified GALK, Kinase-Glo ATP depletion luminescence; Potency, µM (doses to about 115 µM), most hits filed as inhibitors; actives 70% (n = 150)
Redox cycling = counter-screen for GALK inhibitors: redox cycling H2O2 generation; shares compounds with Pol eta inh-1; actives 40% (n = 150); AID 2035; Phenol red-HRP H2O2 redox cycling, absorbance 600 nm; Potency, µM (highest dose often 115 µM), most hits filed as inhibitors
HEK293 tox = HEK-293 cytotoxicity, GALK inhibitor secondary. shares compounds with Pol eta inh-1. HEK-293 viability, ATP luminescence (CellTiter-Glo), 24/48 h. Potency, µM (highest dose often 46.1 µM), actives largely listed as inhibitors. actives 10% (n = 170)
Pol kappa inh-2 = confirmation of human DNA polymerase kappa inhibitors | shares compounds with Pol eta inh-1 | purified Pol-kappa, fluorescent strand-displacement substrate | Potency, µM, usual class: inhibitors | actives 76% (n = 920) | AID 720501
Pol eta inh-2 = confirmation of human DNA polymerase eta inhibitors; shares compounds with Pol eta inh-1; Pol eta primer extension, TAMRA/BHQ fluorescence, 10 min; Potency, µM, most hits filed as inhibitors; actives 64% (n = 2,600); AID 720502
Each line names hits and unclear results; the compound was inactive in the other large screens (follow-up assays come after a bar, where shown). The call rests on the fitted dose curve; in most records, active means well fitted curve in the direction sought with a large enough effect; inconclusive means small, poorly fitted or top-dose-only effect, or another doubt; inactive means no such curve, though single readings can be large; an effect the other way counts as inactive or inconclusive.

O=C(c1ccco1)N(c1ccccn1)c1ccccn1	none
Cc1snc(S(=O)(=O)/C(C#N)=N/Nc2ccc(C(F)(F)F)cc2)c1C#N	none | GALK confirm 38µM | Redox cycling inactive | HEK293 tox inactive
CCCOc1ccc(Cl)cc1/C=C1/C(=O)ON=C1C	none
COc1ccccc1N1CCN(S(=O)(=O)c2ccc(-n3cnnn3)c(C)c2)CC1	none
NC1=NC(=O)/C(=C/c2cn(CCC(=O)O)nc2-c2ccc(Cl)cc2)S1	WRN inhibitor inconclusive, Pol eta inh-1 14µM | Pol kappa inh-2 17
Cn1c(SCCOc2ccccc2)nnc1-c1ccc(NC(=O)CCc2ccccc2)cc1	none (no result: WRN inhibitor, Pol eta inh-1, POLB inh)
O=C(O)c1ccc(CNc2ccccc2C(=O)O)cc1	Pol eta inh-1 inconclusive, POLI inh inconclusive, POLB inh 11µM, Pol kappa inh-1 inconclusive | Pol eta inh-2 inconclusive
CCOC1=C/C(=C/c2c(N)n3nc(-c4ccccc4)sc3nc2=O)C=CC1=O	WRN inhibitor inconclusive, Pol eta inh-1 28µM, POLI inh inconclusive, POLB inh 35µM, Pol kappa inh-1 inconclusive | Pol eta inh-2 inconclusive
Cc1ccc(C(=O)/C=C/c2cc(Br)cc(Br)c2O)o1	WRN inhibitor 79µM, Pol eta inh-1 50µM, POLI inh inconclusive, POLB inh inconclusive | Pol eta inh-2 inconclusive
CC1CN(S(=O)(=O)c2cccc(C(=O)OCc3cc(=O)oc4cc(O)ccc34)c2)CC(C)O1 (centres undefined)	Pol eta inh-1 inconclusive, POLI inh inconclusive, POLB inh inconclusive, Pol kappa inh-1 inconclusive | Pol eta inh-2 76
C=C1C[C@@]23C[C@@]1(O)CC[C@@H]2[C@]12C=C[C@@H](O)[C@](C)(C(=O)O1)[C@@H]2[C@@H]3C(=O)O	none (no result: WRN inhibitor, Pol eta inh-1, POLI inh, POLB inh)
Cc1c(Cl)cccc1NS(=O)(=O)c1ccc2[nH]cc(C(=O)NC3CCCC3)c(=O)c2c1	Pol eta inh-1 25µM, POLI inh 79µM, POLB inh inconclusive, Pol kappa inh-1 inconclusive (no result: WRN inhibitor) | Pol kappa inh-2 24 | Pol eta inh-2 95
COc1ccc(-c2nn(CCC(=O)O)cc2/C=C2\SC(N)=NC2=O)cc1	WRN inhibitor inconclusive, Pol eta inh-1 5.6µM, Pol kappa inh-1 79µM | Pol kappa inh-2 21 | Pol eta inh-2 27
COc1cccc(Nc2nn3c(=O)c4ccccc4nc3s2)c1	Pol eta inh-1 50µM (no result: WRN inhibitor, POLB inh) | Pol eta inh-2 inconclusive
Cc1oc2c(c1C(=O)Nc1cccc(C(=O)O)c1)CCCC2	Pol eta inh-1 50µM, POLI inh 79µM, POLB inh inconclusive | Pol eta inh-2 inconclusive
O=C1c2cccc3c([N+](=O)[O-])ccc(c23)C(=O)N1Cc1cccnc1	Pol eta inh-1 inconclusive, POLI inh inconclusive, POLB inh 16µM | Pol eta inh-2 inconclusive
Cc1ccc(C(=O)NCC(c2ccc3c(c2)OCO3)N2CCN(c3ccc(F)cc3)CC2)cc1 (centres undefined)	none (no result: WRN inhibitor)
Cc1csc(NC(=O)C2COc3ccccc3O2)n1 (centres undefined)	none
CN(C)c1cc(F)c(C=O)cc1F	none (no result: WRN inhibitor, Pol eta inh-1, POLB inh)
O=C(C[n+]1ccccc1Cl)c1ccc(F)cc1	none (no result: WRN inhibitor, Pol eta inh-1, POLB inh)
CCOC(=O)c1c(NC(=O)Cc2ccccc2)sc2c1CCN(C)C2	none
